Drawing on PubChem BioAssay (NCI), this text covers growth inhibition for 21 compounds.

Compounds without any hit were thinned out: in the full panel of roughly 79,000, 15% have a hit. Values without a mark were called inactive. Active and inactive are the calls of the source. Rule as the data show it: active = growth inhibition above about 70%; inactive = the rest.

The nature of experiment [1]: NCI Yeast Anticancer Drug Screen. Data for the rad50 strain (AID 155).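 Also: 0% = growth of vehicle-only cultures of the same strain.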 As to conditions: S. cerevisiae rad50 strain growth inhibition; at 50.0 µM; hits give high values. In a few lines:
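Relative growth inhibition (compound vs vehicle) was measured in yeast with a defined repair-gene alteration.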

A short description of experiment [2]: NCI Yeast Anticancer Drug Screen. Data for the mec2-1 strain (AID 157). To be noted: S. cerevisiae mec2-1 strain, at 50.0 µM, hits give high values. In a few lines:
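Each compound was tested on mec2-1 yeast, a strain altered in DNA damage repair or cell cycle control. Growth inhibition is reported relative to vehicle.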

The nature of experiment [3]: NCI Yeast Anticancer Drug Screen. Data for the sgs1 mgt1 strain (AID 161).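 Also: 0% = growth of cultures given vehicle only.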 To be noted: S. cerevisiae sgs1 mgt1 strain, at 50.0 µM, hits give high values. In a few lines: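 Inhibition of yeast growth, normalised to vehicle-treated controls, is reported for a strain bearing genetic alterations in DNA damage repair.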
Experiment [4] in a line: NCI Yeast Anticancer Drug Screen. Data for the cln2 rad14 strain (AID 165).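 Also: 0% = growth equal to vehicle treated cultures.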 As to conditions: S. cerevisiae cln2 rad14 strain, at 50.0 µM, hits give high values. In a few lines:
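Test compounds were added to cln2 rad14 yeast cultures; inhibition of growth was then determined by comparison with vehicle treatment.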

A short description of experiment [5]: NCI Yeast Anticancer Drug Screen. Data for the bub3 strain (AID 167). As to conditions: S. cerevisiae bub3 mutant strain, at 50.0 µM, hits give high values. In a few lines:
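Screening used yeast with an engineered genetic alteration affecting cell cycle control. Compound-exposed cultures were compared with vehicle cultures, and reduced growth was taken as inhibition.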

The nature of experiment [6]: NCI Yeast Anticancer Drug Screen. Data for the mlh1 rad18 strain (AID 175). As to conditions: S. cerevisiae mlh1 rad18 strain growth inhibition; at 50.0 µM; hits give high values. In a few lines: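 Inhibition values reflect reduced growth of mutant yeast versus vehicle-treated controls following compound exposure; the mutations affect DNA damage repair.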

With `CC1=CC2=NCC(O)CN2C=C1` (stereo unspecified), the growth inhibition was -4.2% in experiment [1]; 28.6% in experiment [2]; 9.25% in experiment [3]; 12.8% in experiment [4]; 14.4% in experiment [5]; 2.2% in experiment [6].
For `COc1cccc(/C=C2/C(=O)N(c3ccc([N+](=O)[O-])cc3)N=C2C)c1`, the growth inhibition is 34.5% in experiment [1]; 5.1% in experiment [2]; 37.9% in experiment [3]; 11.9% in experiment [4]; 14.3% in experiment [5]; 43.9% in experiment [6].
Turning to `O=C(NCc1ccco1)Nc1ccccc1`, the growth inhibition is -5.8% in experiment [1]; -21.2% in experiment [2]; -11.7% in experiment [3]; -36% in experiment [4]; 7.1% in experiment [5]; -7.55% in experiment [6].
Regarding `COc1ccc2nccc(C(=O)CCC3CCN(C(=O)c4ccc([N+](=O)[O-])cc4)CC3C(CBr)CCBr)c2c1` (stereo unspecified), the growth inhibition is 16.7% in experiment [1]; 6.35% in experiment [2]; 26.6% in experiment [3]; -1.85% in experiment [4]; 6.2% in experiment [5]; 34.2% in experiment [6].
As to `CCC1C(C#N)=C(O)NC(O)=C1C#N`, the growth inhibition was 25.8% in experiment [1]; 6.1% in experiment [2]; 11.8% in experiment [3]; 8.6% in experiment [4]; 19.2% in experiment [5]; -1.65% in experiment [6].
With `O=c1[nH]ncn2nc3ccccc3c12`, the growth inhibition in experiment [1] is 3%; in experiment [2], 10.2%; in experiment [3], -2.5%; in experiment [4] it was -53.1%; in experiment [5] it was -1.3%; in experiment [6], 8.15%.
In the case of `COC(=O)N1c2ccccc2C23CCN4CCCC5(CCC12C(C(=O)O)C5)C43` (stereo unspecified), the growth inhibition in experiment [1] is -2.6%; in experiment [2], 8.2%; in experiment [3] it was 0.15%; in experiment [4], -9.45%; in experiment [5] it was 3.9%; in experiment [6], 9.7%.
As for `CC(=O)Oc1ccc2c(=O)c(C(C)=O)coc2c1`, the growth inhibition in experiment [1] was 7.45%; in experiment [2], -11.3%; in experiment [3], -3.15%; in experiment [4] it was 14.4%; in experiment [5] it was 4.2%; in experiment [6] it was 14.7%.
On to `CCOC(=O)c1[nH]c2cccc3c2c1CC[C@H](NC(=O)C(F)(F)F)C3=O`, for which the growth inhibition was -5.1% in experiment [1]; 9.3% in experiment [2]; 10.8% in experiment [3]; 18.2% in experiment [4]; 0.95% in experiment [5]; 8.3% in experiment [6].
In the case of `CNCCC(Oc1ccccc1OC)c1ccccc1` (stereo unspecified), the growth inhibition is 30.2% in experiment [1]; 8.9% in experiment [2]; -1.2% in experiment [3]; 10.8% in experiment [4]; 5.25% in experiment [5]; 19.1% in experiment [6].
With `CNC(=O)n1cncn1`, the growth inhibition is -10.6% in experiment [1]; 3.35% in experiment [2]; -9.75% in experiment [3]; 0.1% in experiment [4]; -2.2% in experiment [5]; -12.7% in experiment [6].
As for `C[N+](C)(C)C(Cc1c[nH]c(=S)[nH]1)C(=O)O` (stereo unspecified), the growth inhibition in experiment [1] is -14.9%; in experiment [2], -44.4%; in experiment [3] it was -31.1%; in experiment [4], 9.45%; in experiment [5], -8.4%; in experiment [6] it was -20.4%.
As for `CC1=CC(=O)c2c(C=O)c(O)c(O)c(C(C)C)c2C1=O`, the growth inhibition in experiment [1] was 91% (active); in experiment [2], 93.4% (active); in experiment [3], 91.8% (active); in experiment [4], 91.1% (active); in experiment [5], 91.2% (active); in experiment [6], 90.8% (active).
As for `COc1ccc(C(C)O)cc1` (stereo unspecified), the growth inhibition in experiment [1] is 23.2%; in experiment [2], 3.2%; in experiment [3], 6.25%; in experiment [4], 12.9%; in experiment [5] it was -5.65%; in experiment [6], 9.15%.
For `c1ccc(-c2ccc(-c3ccccc3)c3nonc23)cc1`, the growth inhibition is -32.2% in experiment [1]; -2.25% in experiment [2]; -13.5% in experiment [3]; 23.4% in experiment [4]; 27.4% in experiment [5]; -4.45% in experiment [6].
In the case of `CCN(CC)C(=O)c1ccc(O)c(OC)c1`, the growth inhibition in experiment [1] was 17.7%; in experiment [2], 17%; in experiment [3] it was 7.3%; in experiment [4], 7.65%; in experiment [5], -7.3%; in experiment [6], -4.3%.
On to `O=C(CC1=Nc2nnc(-c3nnc4n3C(=O)C(CC(=O)C3CC3)=N4)n2C1=O)C1CC1`, for which the growth inhibition in experiment [1] was -10%; in experiment [2], 2.95%; in experiment [3] it was -5.25%; in experiment [4] it was -16.6%; in experiment [5], -4.8%; in experiment [6], -3.8%.
Take `NCC(=O)NC1(C(=O)NCC(=O)O)CCCC1`: the growth inhibition is -2.45% in experiment [1]; -2.2% in experiment [2]; -20.9% in experiment [3]; -13.9% in experiment [4]; 6.5% in experiment [5]; 1.3% in experiment [6].
Turning to `CC(c1ccccc1)C(OCc1ccccc1)OCc1ccccc1` (stereo unspecified), the growth inhibition in experiment [1] is -17.1%; in experiment [2], 9.15%; in experiment [3], 4.55%; in experiment [4], -36.5%; in experiment [5], 22.6%; in experiment [6] it was 1.2%.
In the case of `Cc1cc2c(cc1C)NC1C(=O)C(c3ccccc3Cl)OC1=N2` (stereo unspecified), the growth inhibition in experiment [1] is -1.2%; in experiment [2], -10.4%; in experiment [3] it was -2.4%; in experiment [4], 4.55%; in experiment [5], 0.55%; in experiment [6] it was 3.15%.
On to `COC(=O)c1c(C)oc(C)c1-c1ccc(OCc2ccccc2)c(OC)c1`, for which the growth inhibition in experiment [1] was 8.7%; in experiment [2] it was -12.8%; in experiment [3], -35.8%; in experiment [4], 7.6%; in experiment [5], 1.25%; in experiment [6] it was 2.7%.
